# Residue numbers refer to the chain shown, from its start.
# Columns and labels:
# Assay in all cases: yeast three-hybrid, YBZ-1, SC-Leu-His + 0.5 mM 3-AT, 4 days
# Conditions in all cases: tags: N-Gal4 AD-HA kept; label: inside an RPR1-promoter hybrid RNA with tandem MS2 sites; ssRNA
# [1] = target: PUM1 PUF domain R3-QPR (Homo sapiens, UniProt Q14671 828-1176, C935Q;R936P;Q939R)
# Method in brief: (§1)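 Each repeat of the Pumilio-1 PUF domain was randomized at its three base-contacting residues, and these libraries were co-expressed from a centromeric plasmid with matching RNA elements in strain YBZ-1. After four days on SC-Leu (input) or SC-Leu-His + 0.5 mM 3-AT (selection), the repeat regions were PCR-amplified and Illumina-sequenced. The interaction score compares variant frequency between input and selection as a log change, computed in log2 with a pseudocount of 1 for absent variants.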
# [2] = target: PUM1 PUF domain R3-WWQ (Homo sapiens, UniProt Q14671 828-1176, C935W;R936W)
# Method in brief: as §1
# [3] = target: PUM1 PUF domain R3-RTS (Homo sapiens, UniProt Q14671 828-1176, C935R;R936T;Q939S)
# Method in brief: as §1
# [4] = target: PUM1 PUF domain R3-YSG (Homo sapiens, UniProt Q14671 828-1176, C935Y;R936S;Q939G)
# Method in brief: as §1
# [5] = target: PUM1 PUF domain R7-RCN (Homo sapiens, UniProt Q14671 828-1176, S1079R;N1080C;E1083N)
# Method in brief: as §1
# [6] = target: T1, PUM1 PUF domain R6-DWI (Homo sapiens, UniProt Q14671 828-1176, N1043D;Y1044W;Q1047I)
# T1 sequence: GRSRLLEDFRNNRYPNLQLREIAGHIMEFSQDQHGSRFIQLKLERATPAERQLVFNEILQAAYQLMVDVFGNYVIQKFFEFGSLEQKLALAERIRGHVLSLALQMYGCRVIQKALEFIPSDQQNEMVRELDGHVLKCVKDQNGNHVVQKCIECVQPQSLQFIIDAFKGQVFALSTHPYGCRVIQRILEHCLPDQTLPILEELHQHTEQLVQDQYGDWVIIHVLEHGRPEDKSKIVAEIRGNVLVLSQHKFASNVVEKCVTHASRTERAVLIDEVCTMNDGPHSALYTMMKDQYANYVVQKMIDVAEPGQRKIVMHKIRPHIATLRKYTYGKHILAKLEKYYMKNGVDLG
# Method in brief: as §1
# [7] = target: T2, PUM1 PUF domain R6-VFG (Homo sapiens, UniProt Q14671 828-1176, N1043V;Y1044F;Q1047G)
# T2 sequence: T1 sequence with D216V, W217F, I220G
# Method in brief: as §1
# [8] = target: PUM1 PUF domain R5-IRP (Homo sapiens, UniProt Q14671 828-1176, C1007I;Q1011P)
# Method in brief: as §1
# [9] = target: PUM1 PUF domain R5-RHR (Homo sapiens, UniProt Q14671 828-1176, C1007R;R1008H;Q1011R)
# Method in brief: as §1
# [10] = target: PUM1 PUF domain R1-RRM (Homo sapiens, UniProt Q14671 828-1176, S863R;Q867M)
# Method in brief: as §1
sequence,measurement,setting,value
GGCUAGAACUAGUGGAUCCCCCGGCGCCCGGCGGCUCGAGCCCGGGUAAGUGUAAUUAGUCUGCAUGCCGCCGGGCGCCAUGCCUGCAGGUCGACUCUAGAAAACAUG,binding signal,[1],5.15 log2 enrichment (interaction score)
same,binding signal,[2],2.48 log2 enrichment (interaction score)
same,binding signal,[3],3.18 log2 enrichment (interaction score)
GGCUAGAACUAGUGGAUCCCCCGGCGCCCGGCGGCUCGAGCCCGGGUAAGUGUAAGUAGUCUGCAUGCCGCCGGGCGCCAUGCCUGCAGGUCGACUCUAGAAAACAUG,binding signal,[2],5.35 log2 enrichment (interaction score)
same,binding signal,[4],2.43 log2 enrichment (interaction score)
GGCUAGAACUAGUGGAUCCCCCGGCGCCCGGCGGCUCGAGCCCGGGUAAGUCUAAAUAGUCUGCAUGCCGCCGGGCGCCAUGCCUGCAGGUCGACUCUAGAAAACAUG,binding signal,[5],2.67 log2 enrichment (interaction score)
GGCUAGAACUAGUGGAUCCCCCGGCGCCCGGCGGCUCGAGCCCGGGUAAGUGAAAAUAGUCUGCAUGCCGCCGGGCGCCAUGCCUGCAGGUCGACUCUAGAAAACAUG,binding signal,[6],2.33 log2 enrichment (interaction score)
same,binding signal,[7],7.53 log2 enrichment (interaction score)
GGCUAGAACUAGUGGAUCCCCCGGCGCCCGGCGGCUCGAGCCCGGGUAAGUGUAAAUAGUCUGCAUGCCGCCGGGCGCCAUGCCUGCAGGUCGACUCUAGAAAACAUG,binding signal,[8],2.35 log2 enrichment (interaction score)
same,binding signal,[7],3.57 log2 enrichment (interaction score)
same,binding signal,[9],1.95 log2 enrichment (interaction score)
GGCUAGAACUAGUGGAUCCCCCGGCGCCCGGCGGCUCGAGCCCGGGUAAGUGUAAAUUGUCUGCAUGCCGCCGGGCGCCAUGCCUGCAGGUCGACUCUAGAAAACAUG,binding signal,[10],1.41 log2 enrichment (interaction score)
GGCUAGAACUAGUGGAUCCCCCGGCGCCCGGCGGCUCGAGCCCGGGUAAGUGUAAAUCGUCUGCAUGCCGCCGGGCGCCAUGCCUGCAGGUCGACUCUAGAAAACAUG,binding signal,[10],2.95 log2 enrichment (interaction score)
GGCUAGAACUAGUGGAUCCCCCGGCGCCCGGCGGCUCGAGCCCGGGUAAGUGUUAAUAGUCUGCAUGCCGCCGGGCGCCAUGCCUGCAGGUCGACUCUAGAAAACAUG,binding signal,[9],4.52 log2 enrichment (interaction score)
